Reference: PubChem BioAssay (NCI)
The panel holds about 79,000 compounds, 15% with a hit somewhere; the sample as a whole holds those more often. Rule as the data show it: active = growth inhibition above about 70%; inactive = the rest.

Key:
[1] = NCI Yeast Anticancer Drug Screen. Data for the rad50 strain (AID 155);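 also: 0% = growth of vehicle-only cultures of the same strain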; details: S. cerevisiae rad50 strain growth inhibition; at 50.0 µM; active compounds read high
How it was run: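 Genetically altered yeast (DNA repair pathway); compound treatment; growth inhibition vs vehicle ctrl.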

[2] = NCI Yeast Anticancer Drug Screen. Data for the mec2-1 strain (AID 157); details: S. cerevisiae mec2-1 strain, at 50.0 µM, active compounds read high
How it was run: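 Each compound was tested on mec2-1 yeast, a strain altered in DNA damage repair or cell cycle control. Growth inhibition is reported relative to vehicle.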

[3] = NCI Yeast Anticancer Drug Screen. Data for the sgs1 mgt1 strain (AID 161);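 also: 0% = growth of cultures given vehicle only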; details: S. cerevisiae sgs1 mgt1 strain, at 50.0 µM, active compounds read high
How it was run: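 Test agents were incubated with a DNA-repair-mutant yeast strain. Growth was then read and compared against vehicle-treated controls.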

[4] = NCI Yeast Anticancer Drug Screen. Data for the cln2 rad14 strain (AID 165);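 also: 0% = growth equal to vehicle treated cultures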; details: S. cerevisiae cln2 rad14 strain, at 50.0 µM, active compounds read high
How it was run: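 Test compounds were added to cln2 rad14 yeast cultures; inhibition of growth was then determined by comparison with vehicle treatment.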

[5] = NCI Yeast Anticancer Drug Screen. Data for the bub3 strain (AID 167); details: S. cerevisiae bub3 mutant strain, at 50.0 µM, active compounds read high
How it was run: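 Yeast carrying a defined mutation is treated with each compound, and growth is compared with that of vehicle-exposed cells to give inhibition.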

[6] = NCI Yeast Anticancer Drug Screen. Data for the mlh1 rad18 strain (AID 175); details: S. cerevisiae mlh1 rad18 strain growth inhibition; at 50.0 µM; active compounds read high
How it was run: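 Inhibition values reflect reduced growth of mutant yeast versus vehicle-treated controls following compound exposure; the mutations affect DNA damage repair.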

Measured: growth inhibition

C=C1CC(OC(=O)c2ccc([N+](=O)[O-])cc2)C1
inactive: [1] 1.5% | [2] -16.6% | [3] -16.5% | [4] -8.65% | [5] 3.7% | [6] -8.5%

COc1cccc(Nc2nc(NS(=O)(=O)c3cc(C)c(Cl)cc3S)n[nH]2)c1
inactive: [1] -7.6% | [2] -2.3% | [3] -6.25% | [4] 7.95% | [5] 16.1% | [6] 15.8%

Cc1ccc(S(=O)(=O)CC(O)(C(C)C)C(C)C)cc1
inactive: [1] -19% | [2] -8.6% | [3] -14.2% | [4] 12.8% | [5] 16.6% | [6] -17.4%

CC(=N/NC(=S)NCCN1CCCC1)/C(C)=N\NC(=S)NCCN1CCCC1
inactive: [1] 50.6% | [2] 4.95% | [3] 47.6% | [4] 10.6% | [5] 12.7% | [6] 35.1%

CC(C)c1ccc(C(=O)OCC2CCCO2)cc1 (stereo unspecified)
inactive: [1] 7.95% | [2] 13.1% | [3] 6.5% | [4] -13.7% | [5] -5.3% | [6] 3.65%

O=C1CCC(=O)Nc2ccc3nc4ccccc4c(c3c2)SCCCCCCCCCCCCSc2c3ccccc3nc3ccc(cc23)N1
inactive: [1] -22.4% | [2] -15.2% | [3] -15.2% | [4] -36.4% | [5] -8.4% | [6] -0.85%

C/C=C(\C)C(=O)OCC1CC[N+](C)([O-])C1 (stereo unspecified)
inactive: [1] -23.8% | [2] -8% | [3] -6.7% | [4] -57.9% | [5] 5% | [6] -15.3%

CC(C)(C)C(=O)CC(=O)C(C)(C)C.[Cu]
inactive: [1] -10.2% | [2] -9.35% | [3] -4.2% | [4] -56.6% | [5] -26.4% | [6] 9.05%

NC(=O)NCP(=O)(CNC(N)=O)CNC(N)=O
inactive: [1] -20% | [2] -7.3% | [3] -4.25% | [4] -20.4% | [5] 32.8% | [6] 4.95%

COc1ncnc2ncn(C)c12
inactive: [1] 4.9% | [2] 18% | [3] -1.25% | [4] -12.9% | [5] 6.95% | [6] 0.2%

CCN(CC(O)COc1ccc2c(c1)[n+]([O-])nc(N)[n+]2[O-])C(C)=O (stereo unspecified)
inactive: [1] 46.5% | [2] 38% | [3] 40.3% | [4] 38.9% | [5] 31% | [6] 38.8%

CC12CCC(CC1=O)C2(C)CCC(N)=O (stereo unspecified)
inactive: [1] -1.55% | [2] -12% | [3] 18.2% | [4] -11.7% | [5] -17.9% | [6] -8.8%

O=c1[nH]c2ccccc2c(O)c1O
inactive: [1] 24.4% | [2] 7.85% | [3] 22.9% | [4] 14.7% | [5] 1% | [6] -5.35%

O=C1CS[C@@H]2C(=O)CCCC2C1 (stereo partly specified)
inactive: [1] -16% | [2] 17.6% | [3] -1.8% | [4] -7.25% | [5] -3.4% | [6] -4.4%

COc1cccc(-c2ccccc2)c1
inactive: [1] 7.35% | [2] 10.9% | [3] -11.3% | [4] 3.2% | [5] 14.6% | [6] -16.6%

O=C(NCc1cccs1)OC1CC2CCC1C2 (stereo unspecified)
inactive: [1] 1.6% | [2] -7.45% | [3] 10.8% | [4] -14.8% | [5] -8% | [6] 20.4%

COc1cc2c(c3c1CCC(C)(C)O3)Cc1c(cc(OC)c(OC)c1CCC(C)(C)O)O2
inactive: [1] 41.8% | [2] -3.9% | [3] 3.6% | [4] 0.4% | [5] 3% | [6] 7.6%

CC(C)(CO)CN1CCCC1
inactive: [1] 10.3% | [2] -25.9% | [3] -4.05% | [4] 1.3% | [5] 3% | [6] 0.8%

CC(C(=O)c1ccc(Cl)cc1)C1=NC2NN(c3ccccc3)C(=O)C2=C1C(C)C(=O)c1ccc(Cl)cc1 (stereo unspecified)
inactive: [1] 10.5% | [2] -12.3% | [3] 6% | [4] -0.3% | [5] 1.8% | [6] 3.25%

CC(C)(C#N)CCCS(C)(=O)=O
inactive: [1] -7.75% | [2] -4.35% | [3] -4% | [4] -9.25% | [5] -12.6% | [6] -2.65%

CC1=C(N2CCCCC2)S(=O)(=O)c2ccccc2C1
inactive: [1] 42.6% | [2] 3.6% | [3] 26.5% | [4] -19.6% | [5] 8.15% | [6] 44%

OC(c1ccccc1)(C(F)(F)F)C(F)(F)F
inactive: [1] 3% | [2] 5.85% | [3] 6.1% | [4] 14.3% | [5] 9.9% | [6] 8.75%

CCN(CC)CCOC(=O)c1ccc(NC(=O)Nc2ccccc2[N+](=O)[O-])cc1
inactive: [1] 19.4% | [2] 5.5% | [3] 19.1% | [4] 16.6% | [5] 15.6% | [6] 14.8%

Nc1nc(-c2ccccc2)nc(-c2ccccc2)n1
inactive: [1] -2.95% | [2] -7.05% | [3] -8.4% | [4] -14.2% | [5] -21.7% | [6] -16.4%

N#Cc1c(-c2ccc(Cl)cc2)c(C#N)c(=O)n(NS(=O)(=O)c2ccccc2)c1O
inactive: [1] 17.5% | [2] 46.9% | [3] 41.7% | [4] 48% | [5] 47% | [6] 50.2%

Cc1cccc(C(O)c2ccccn2)c1O (stereo unspecified)
inactive: [1] -3.85% | [2] -4.45% | [3] -6.8% | [4] -4.45% | [5] -3.8% | [6] 3.1%

Cc1cn(C2CC(O)C(COC(N)=O)O2)c(=O)[nH]c1=O (stereo unspecified)
inactive: [1] -38.2% | [2] -20.9% | [3] -11.6% | [4] -5.3% | [5] -44.3% | [6] 2.35%

CC(O)CN1CCN(CCN(CC(C)O)CC(C)O)CC1 (stereo unspecified)
inactive: [1] -16.1% | [2] -24.2% | [3] -3.7% | [4] -2% | [5] -9.4% | [6] -19.6%

COC1(OC)CCC2C1C1CCC(OC)(OC)C21 (stereo unspecified)
inactive: [1] 1.7% | [2] -3.35% | [3] 11.3% | [4] 8.75% | [5] 3.4% | [6] -17.4%

NC(=O)N/N=C/c1ccc([N+](=O)[O-])s1
inactive: [1] -29.6% | [2] -0.8% | [3] 1.8% | [4] -39% | [5] -6.9% | [6] -8.5%

O=C(c1ccccc1)C(O)(c1ccccc1)c1ccccc1
inactive: [1] 37.5% | [2] -18.2% | [3] 3.8% | [4] -31.1% | [5] 22.1% | [6] 0.8%

O=C(O)Cc1ccccc1C(=O)O
inactive: [1] 12.9% | [2] 2.3% | [3] 7.7% | [4] 13.8% | [5] -19% | [6] -5%

CN(C)CCN1C(=O)c2c(c3cccn3c3c2cnn3-c2ccccc2)C1=O
inactive: [1] 36.8% | [2] 12.1% | [3] 34% | [4] -43% | [5] 4.9% | [6] 32.6%

NC(=O)C(O)(c1ccc(Br)cc1)C(Cl)Cl (stereo unspecified)
inactive: [1] 4.65% | [2] 3.05% | [3] -5.55% | [4] 9.05% | [5] 11.6% | [6] 5.95%

O=c1[nH]c2ccccc2c(O)c1/C=N/C(=S)NC1CCCCC1
inactive: [1] -14.6% | [2] -36.3% | [3] -7.55% | [4] 14.9% | [5] 3.45% | [6] 9.25%

CCN(CC)CCCn1c(-c2ccccc2)ccc1-c1ccccc1
inactive: [1] 10.1% | [2] -6% | [3] 8.1% | [4] -16.4% | [5] 21.4% | [6] 18.4%

Cc1ccc(N=Cc2ccccc2O)cc1.[Co]
inactive: [1] -18.9% | [2] 14.9% | [3] -2.75% | [4] 14.2% | [5] 1.45% | [6] -11.1%

CN(C)c1cc(-c2ccccc2)oc(=O)c1Cl
inactive: [1] 11.6% | [2] -19.8% | [3] -24.2% | [4] -22.2% | [5] -16.2% | [6] -9.15%

CCCCCCC(c1ccc(N(C)C)cc1)c1ccc(N(C)C)cc1
inactive: [1] -6.95% | [2] 15.7% | [3] -4.45% | [4] 13.1% | [5] 24.9% | [6] 29.9%

CC(C)C1NC(C(=O)O)C(C)(C)S1 (stereo unspecified)
inactive: [1] 1.75% | [2] 6.6% | [3] -1.6% | [4] 4.05% | [5] 0.35% | [6] -16.1%

Nc1ccc(/C(=N\O)c2ccccc2)cc1
inactive: [1] 19.6% | [2] 13.9% | [3] 23.9% | [4] 0.8% | [5] -2.6% | [6] 10.1%
